In PubChem BioAssay (Tox21) one finds Potency, outcome and max activation data, which are given here for eight compounds.

A number with no mark means an inactive call. Results filed as inconclusive are left out. Calls of active or inactive are those of the source. Unless noted, calls follow the shape of the dose curve; as a rule, active = well fitted curve in the direction sought with a large enough effect in the repeat runs; inconclusive = weak or mixed curves; inactive = no such curve, though single readings can be large; an effect the other way counts as inactive or inconclusive.

Assay [1] addresses Progesterone receptor (Homo sapiens) (UniProt P06401). Description: qHTS assay to identify small molecule agonists of the progesterone receptor (PR) signaling pathway (AID 1346784; calls by dose curve; also: nearly all actives have a fitted effect of over 30% in size). The gist of the method:
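Cells (PR-UAS-bla HEK 293T, GripTite) were plated in assay medium containing 2% charcoal-stripped FBS and incubated 6 hr. Test compounds in DMSO were added for 16 hr at 37C. FRET substrate was then loaded for 2 hr at room temperature before fluorescence reading.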
For orientation: Quantitative high-throughput screening tests each substance at several concentrations.

For assay [2] the target is unchanged. Description: qHTS assay to identify small molecule antagonists of the progesterone receptor (PR) signaling pathway (AID 1346795; active = well fitted inhibition curve with a large enough effect in the signal ratio in the repeat runs, not every such curve was filed as active; the % refers to the signal ratio). The method, boiled down: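 Antagonist mode: compounds tested against 1 nM (final) promegestone stimulation in HEK293T cells expressing PR-UAS-bla reporter, 16 hr at 37C, 5% CO2; beta-lactamase activity detected via B/G FRET substrate after 2 hr at room temperature.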

Assay [3] can be described thus: qHTS assay to identify small molecule antagonists of the progesterone receptor (PR) signaling pathway - cell viability counter screen (AID 1346798). Also: series mostly up to about 92 µM; nearly all actives have a fitted effect of over 50% in size. The gist of the method:
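Counter screen for cytotoxicity: viability of PR-UAS-bla HEK293T cells was measured with CellTiter-Glo luminescence following 16 hr compound exposure in the presence of R5020.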

The nature of assay [4]: qHTS assay to identify small molecule agonists of the progesterone receptor (PR) signaling pathway - cell viability counter screen (AID 1346799; calls by dose curve; also: nearly all actives have a fitted effect of over 45% in size). The gist of the method:
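Cells (PR-UAS-bla HEK293T) are plated at 3,000/well in 2% charcoal-stripped FBS medium, rested 6 hr, dosed and incubated 16 hr at 37C. CellTiter-Glo is then added and luminescence measured after 30 min at room temperature.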

A short description of assay [5]: qHTS assay to identify small molecule antagonists of the TGF-beta/Smad signaling pathway - cell viability counter screen (AID 1346824). Also: nearly all actives have a fitted effect of over 50% in size. The gist of the method: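 SBE-bla HEK 293T cells, incubated overnight, then compound plus 0.25 ng/mL TGF-beta1 (stock added) for 5 hr at 37 C. Viability was read in the same wells by CellTiter-Glo luminescence after 30 min at room temperature.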

Assay [6] is described as follows: qHTS assay to identify small molecule agonists of the TGF-beta/Smad signaling pathway - cell viability counter screen (AID 1346829). Also: top concentration of the series differs between compounds; nearly all actives have a fitted effect of over 45% in size. The method, boiled down: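 Compound-treated SBE-bla HEK 293T cells (5 hr, 37 C) were assessed for viability with CellTiter-Glo in parallel with the reporter read.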
Assay [7] can be described thus: qHTS assay to identify small molecule agonists of the TGF-beta/Smad signaling pathway (AID 1346859; active = well fitted activation curve with a large enough effect in the signal ratio in the repeat runs, not every such curve was filed as active; the % refers to the signal ratio; also: series mostly up to about 77 µM). The gist of the method:
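Reporter line: HEK 293T with stably integrated SBE-controlled beta-lactamase. Compound exposure lasts 5 hr at 37 C and 5% CO2; substrate loading follows for 2 hr at room temperature, with emission read at 460 and 530 nm.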

In assay [8] the target is Thyrotropin-releasing hormone receptor (Homo sapiens) (UniProt P34981). The experiment in a line: qHTS assay to identify small molecule antagonists of the thyrotropin-releasing hormone receptor (TRHR) signaling pathway (AID 1346877; active = well fitted inhibition curve with a large enough effect in the repeat runs, not every such curve was filed as active; also: series mostly up to about 51 µM). The gist of the method:
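Intracellular calcium fluorescence, read kinetically every second over 3 min, reports TRH-evoked signalling in HEK293 cells carrying TRHR. Test compounds were added 5 min ahead of a 1 nM TRH challenge.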

Assay [9] has the same target. The experiment in a line: qHTS assay to identify small molecule agonists of the thyrotropin-releasing hormone receptor (TRHR) signaling pathway (AID 1346891; calls by dose curve;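 also: HEK293 cells expressing TRHR with calcium dye readout; series mostly up to about 58 µM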). The method, boiled down:
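Cells: TRHR-Hek293, seeded and incubated 18 h. Dye loading: 2 h at 37 °C. Compound added from DMSO stock by pin tool. Read-out: kinetic calcium fluorescence over 3 min.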

Assay [10] is described as follows: Human pregnane X receptor (PXR) small molecule agonists, qHTS cell viability counter screen (AID 1346977). Also: nearly all actives have a fitted effect of over 50% in size. The method, boiled down: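 Cytotoxicity counter screen run in the same wells as the PXR luciferase assay, using PXR-Luc HepG2 cells in charcoal-stripped serum medium. Viability: CellTiter-Fluor fluorescence after 24hr compound treatment.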
Assay [11] in a line: Caspase-3/7 induction in HepG2 cells by small molecules, qHTS assay (AID 1346978). Also: nearly all actives have a fitted effect of over 15% in size. The gist of the method:
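Wild-type HepG2 cells, 2,000/well, settled 5 hr at 37 C and 5% CO2, then compound-treated for 17 hr; caspase-3/7 activity read by luminescent Caspase-Glo 3/7 after 30 min at room temperature.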

Assay [12] is described as follows: Caspase-3/7 induction in CHO-K1 cells by small molecules, qHTS cell viability counter screen (AID 1346979). Also: nearly all actives have a fitted effect of over 35% in size. Also: potency is read from the fitted curve at half-maximal effect. The gist of the method: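 Cytotoxicity counter screen run in parallel with the caspase-3/7 assay: CHO-K1 cells, 16hr compound treatment at 37C, then CellTiter-Fluor for 1hr before fluorescence reading.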
Assay [13] can be described thus: Caspase-3/7 induction in CHO-K1 cells by small molecules, qHTS assay (AID 1346980). Also: nearly all actives have a fitted effect of over 15% in size. The gist of the method: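 Wild-type CHO-K1 cells exposed to compounds for 17hr at 37 C, 5% CO2. Caspase-3/7 activity then measured by Caspase-Glo 3/7 luminescence after 30min at room temperature.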
Assay [14] is described as follows: Caspase-3/7 induction in HepG2 cells by small molecules, qHTS cell viability counter screen (AID 1346981). Also: series mostly up to about 92 µM; nearly all actives have a fitted effect of over 30% in size. The gist of the method:
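HepG2, WT, 2,000 cells/well; 5 hr pre-incubation 37 C/5% CO2; compound pin-transferred from DMSO; 16 hr exposure; CellTiter-Fluor, 1 hr; fluorescence read.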

In assay [15] the target is Nuclear receptor subfamily 1 group I member 2 (Homo sapiens) (UniProt O75469). Description: Human pregnane X receptor (PXR) small molecule agonists, qHTS assay (AID 1346982). Also: nearly all actives have a fitted effect of over 35% in size. Also: potency is read from the fitted curve at half-maximal effect. The method, boiled down:
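Luciferase signal from ONE-Glo (30 min, room temperature) measured activation of hPXR-driven CYP3A4 reporter expression in PXR-Luc HepG2 cells treated with compounds for 24 hr at 37 C.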

In assay [16] the target is Acetylcholinesterase (Homo sapiens) (UniProt P22303). The experiment in a line: Acetylcholinesterase (AChE) small molecule antagonists: colormetric cell-based qHTS assay (AID 1347395; calls by dose curve; also: nearly all actives have a fitted effect of over 30% in size). The method, boiled down:
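Cells (SH-SY5Y, 2,000 per well) are seeded and left overnight at 37 C. Compound is added for 30 min, then DTNB and acetylthiocholine for a further 90 min at 37 C before absorbance-based thiocholine detection.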

Assay [17] shares this target. The experiment in a line: Acetylcholinesterase (AChE) small molecule antagonists: enzyme-based qHTS assay (AID 1347397; calls by dose curve; also: nearly all actives have a fitted effect of over 55% in size). The note with it: Potency: AChE enzyme activity inhibition. The method, boiled down: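 Recombinant human AChE (50 mU/mL) preincubated with compound 30 min at room temperature; acetylthiocholine plus DTNB then added, and thiocholine formation read colorimetrically after 10 min at room temperature. DMSO served as vehicle control.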

Assay [18] concerns the target Nuclear receptor subfamily 1 group I member 2 (Rattus norvegicus) (UniProt Q9R1A7). Description: Rat pregnane X receptor (rPXR) activation by small molecules, qHTS assay (AID 1346983). Also: nearly all actives have a fitted effect of over 20% in size. The note with it: rPXR luciferase reporter cells, One-Glo luminescence, 24 h; max activation: stronger effect = higher value. The gist of the method:
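Cell-based rPXR activation assay: rPXR cells, 2,000 per well, rested 5hr at 37 C, then exposed to compounds in DMSO for 24 hr at 37 C. Luciferase activity read by One-Glo luminescence after 30 min at room temperature.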

In assay [19] the target is Nuclear receptor subfamily 1 group I member 2 (Homo sapiens) (UniProt O75469). The experiment in a line: CYP3A4 induction through human pregnane X receptor (PXR) by small molecules, qHTS assay (AID 1346984). Also: nearly all actives have a fitted effect of over 40% in size. The method, boiled down: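 Luminescence readout: luciferase signal after One-Glo (30 min, room temperature), following 3 h at 37C with 3uM final Luciferin-IPA P450 substrate. Cells were DPX-2 (HepG2, PXR/CYP3A4-luc co-transfected) dosed for 24 h.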
Chain of Nuclear receptor subfamily 1 group I member 2 (Homo sapiens) (O75469 whole entry, looked up): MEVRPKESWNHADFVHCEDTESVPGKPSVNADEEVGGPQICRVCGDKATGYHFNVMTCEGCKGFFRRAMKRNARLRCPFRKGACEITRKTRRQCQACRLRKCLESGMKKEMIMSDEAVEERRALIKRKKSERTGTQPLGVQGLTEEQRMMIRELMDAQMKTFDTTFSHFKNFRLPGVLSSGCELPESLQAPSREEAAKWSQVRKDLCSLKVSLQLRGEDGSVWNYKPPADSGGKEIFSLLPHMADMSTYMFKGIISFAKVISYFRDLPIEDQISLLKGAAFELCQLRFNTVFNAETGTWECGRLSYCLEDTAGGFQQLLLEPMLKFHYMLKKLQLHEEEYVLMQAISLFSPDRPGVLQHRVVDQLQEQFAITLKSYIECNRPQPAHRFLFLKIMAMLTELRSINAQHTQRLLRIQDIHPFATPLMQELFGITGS

Assay [20] shares this target. Description: Human pregnane X receptor (PXR) activation by small molecules, qHTS assay (AID 1346985). Also: nearly all actives have a fitted effect of over 40% in size. The gist of the method:
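DPX-2 cells (HepG2 co-transfected with a PXR response element and a CYP3A4-promoter luciferase construct) were seeded at 2,000 per well, rested 5 hr at 37C, then exposed to DMSO-dissolved compounds for 24 hr. Activation was read as luciferase luminescence.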
% is scaled to controls: 0 for no effect and ±100 for the full control effect.

Chain of Progesterone receptor (Homo sapiens) (P06401 whole entry, looked up): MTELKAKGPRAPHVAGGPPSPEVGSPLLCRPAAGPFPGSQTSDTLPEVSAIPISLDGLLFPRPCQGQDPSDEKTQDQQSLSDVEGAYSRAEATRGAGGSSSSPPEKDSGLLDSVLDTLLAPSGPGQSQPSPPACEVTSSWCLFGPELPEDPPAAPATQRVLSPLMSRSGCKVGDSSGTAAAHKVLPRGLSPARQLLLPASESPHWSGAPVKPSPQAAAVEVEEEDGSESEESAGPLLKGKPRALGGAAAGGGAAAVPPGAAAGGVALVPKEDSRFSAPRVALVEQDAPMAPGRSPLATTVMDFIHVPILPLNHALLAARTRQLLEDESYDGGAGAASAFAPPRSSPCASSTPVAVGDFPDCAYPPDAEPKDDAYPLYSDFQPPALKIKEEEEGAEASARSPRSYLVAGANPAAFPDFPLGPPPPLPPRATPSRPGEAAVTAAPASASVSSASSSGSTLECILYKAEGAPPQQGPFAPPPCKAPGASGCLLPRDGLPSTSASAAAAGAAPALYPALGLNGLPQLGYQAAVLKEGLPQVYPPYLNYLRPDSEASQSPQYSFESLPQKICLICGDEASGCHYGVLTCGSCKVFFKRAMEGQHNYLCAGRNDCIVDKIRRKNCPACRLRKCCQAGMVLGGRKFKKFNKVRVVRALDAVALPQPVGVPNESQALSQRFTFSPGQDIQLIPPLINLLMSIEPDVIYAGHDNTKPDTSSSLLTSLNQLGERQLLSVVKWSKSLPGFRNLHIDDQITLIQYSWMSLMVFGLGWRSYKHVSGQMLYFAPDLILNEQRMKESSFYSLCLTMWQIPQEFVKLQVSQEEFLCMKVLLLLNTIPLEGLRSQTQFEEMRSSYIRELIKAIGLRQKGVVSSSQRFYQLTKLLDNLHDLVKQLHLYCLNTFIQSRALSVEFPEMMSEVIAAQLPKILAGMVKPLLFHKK
Chain of Acetylcholinesterase (Homo sapiens) (P22303 whole entry, looked up): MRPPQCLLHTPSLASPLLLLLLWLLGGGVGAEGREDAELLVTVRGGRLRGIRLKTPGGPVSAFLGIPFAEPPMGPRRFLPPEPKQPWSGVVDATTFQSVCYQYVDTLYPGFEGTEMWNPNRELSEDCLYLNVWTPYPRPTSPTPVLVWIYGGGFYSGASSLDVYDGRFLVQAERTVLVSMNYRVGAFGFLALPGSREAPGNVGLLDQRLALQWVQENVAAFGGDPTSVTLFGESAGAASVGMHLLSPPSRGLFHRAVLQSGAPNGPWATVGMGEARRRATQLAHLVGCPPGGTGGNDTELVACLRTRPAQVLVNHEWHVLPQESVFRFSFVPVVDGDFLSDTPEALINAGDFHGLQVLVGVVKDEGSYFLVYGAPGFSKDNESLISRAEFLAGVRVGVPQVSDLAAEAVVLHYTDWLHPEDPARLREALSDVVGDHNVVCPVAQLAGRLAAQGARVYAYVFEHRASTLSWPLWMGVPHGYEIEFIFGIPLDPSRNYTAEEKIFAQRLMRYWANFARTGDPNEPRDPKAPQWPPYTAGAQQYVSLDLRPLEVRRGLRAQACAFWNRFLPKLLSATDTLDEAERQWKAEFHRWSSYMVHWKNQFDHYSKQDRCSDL
Chain of Thyrotropin-releasing hormone receptor (Homo sapiens) (P34981 whole entry, looked up): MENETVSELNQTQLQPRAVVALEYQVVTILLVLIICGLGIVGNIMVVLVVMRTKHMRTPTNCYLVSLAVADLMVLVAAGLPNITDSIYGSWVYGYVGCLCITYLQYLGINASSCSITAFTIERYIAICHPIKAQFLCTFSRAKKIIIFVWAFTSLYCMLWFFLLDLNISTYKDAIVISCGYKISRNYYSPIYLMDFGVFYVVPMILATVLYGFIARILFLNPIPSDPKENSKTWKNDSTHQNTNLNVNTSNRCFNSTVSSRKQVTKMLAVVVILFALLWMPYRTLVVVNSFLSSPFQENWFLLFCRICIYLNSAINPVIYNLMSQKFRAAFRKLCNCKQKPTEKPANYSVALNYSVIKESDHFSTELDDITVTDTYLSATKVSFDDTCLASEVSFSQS
Chain of Nuclear receptor subfamily 1 group I member 2 (Rattus norvegicus) (Q9R1A7 whole entry, looked up): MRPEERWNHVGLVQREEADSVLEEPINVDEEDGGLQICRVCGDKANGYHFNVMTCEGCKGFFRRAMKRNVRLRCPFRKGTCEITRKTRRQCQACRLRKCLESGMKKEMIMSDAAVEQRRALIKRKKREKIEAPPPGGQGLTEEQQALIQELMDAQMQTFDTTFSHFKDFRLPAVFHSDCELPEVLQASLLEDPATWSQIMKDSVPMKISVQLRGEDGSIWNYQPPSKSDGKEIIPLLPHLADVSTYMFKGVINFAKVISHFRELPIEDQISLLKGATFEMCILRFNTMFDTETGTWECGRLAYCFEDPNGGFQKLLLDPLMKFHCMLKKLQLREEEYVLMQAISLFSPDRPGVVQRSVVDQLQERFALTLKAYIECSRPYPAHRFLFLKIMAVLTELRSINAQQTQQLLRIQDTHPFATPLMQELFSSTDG

As to `CC(N)=S`, the Potency result in assay [1], in assay [2], in assay [3], in assay [4], in [5] and in assay [10] was “inactive” throughout. The Potency result in [11], in assay [12], in assay [13], in assay [14], in assay [15] and in assay [16] was “inactive” throughout. Besides, the compound was called inactive in assay [6], in assay [7], in [8] and in assay [9].

With `O=NN1CCCCC1`, the Potency result in [1], in [2], in assay [3], in assay [4], in assay [5] and in [10] was “inactive” throughout. The Potency result in assay [11], in assay [12], in assay [13], in [14], in assay [15] and in assay [16] was “inactive” throughout. The Potency result in assay [17] was “inactive”. Also, the compound was called inactive in assay [6], in [7], in assay [8] and in assay [9].

On to `CCCCP(CCCC)CCCC`, for which the Potency result in assay [1], in assay [2], in assay [3], in assay [4], in assay [5] and in assay [10] was “inactive” in each case. Besides, the Potency entry in assay [11], in assay [12], in assay [13], in assay [14], in assay [15] and in assay [17] was “inactive” each time. Moreover, the compound was called inactive in assay [6], in assay [7], in [8] and in assay [9].

Take `c1coc(-c2nc3ccccc3[nH]2)c1`: the Potency result in [1], in assay [2], in assay [3], in assay [4], in [5] and in assay [10] was “inactive” in each case. The Potency entry in assay [11], in assay [12], in assay [13], in assay [14] and in [17] was “inactive” in each case. In addition, the compound was called inactive in assay [6], in assay [7], in assay [8] and in assay [9]. The Potency in [15] was 3.44 µM (active).

Consider `O=C(CCN1CC1)OCC(CO)(COC(=O)CCN1CC1)COC(=O)CCN1CC1`, for which the Potency entry in assay [1], in assay [2], in assay [3], in assay [4], in assay [5] and in [10] was “inactive” in each case. Also, the Potency entry in assay [11], in assay [12], in assay [13] and in [15] was “inactive” in each case. Also, the compound was classed as inactive in [6], in assay [7], in assay [8] and in [9].

For `COc1cccc(C(=O)NN(C(=O)c2cc(C)cc(C)c2)C(C)(C)C)c1C`, the Potency result in [1], in assay [2], in assay [3], in assay [4], in [5] and in assay [10] was “inactive” throughout. In addition, the Potency entry in [11], in [13], in assay [15] and in assay [16] was “inactive” throughout. Moreover, the compound was classed as inactive in assay [6], in assay [7], in assay [8] and in assay [9]. Also, the Potency in [12] is 61.1 µM (active).

As to `c1cc2c(c(N3CCNCC3)c1)OCCO2`, the Potency result in assay [1], in assay [2], in [3], in assay [4], in [5] and in assay [10] was “inactive” throughout. Also, the Potency result in assay [11], in [12], in assay [13], in assay [14], in assay [15] and in [19] was “inactive” each time. The Potency result in assay [20], in assay [16] and in assay [17] was “inactive” throughout. Also, the result in [6], in assay [7], in assay [8] and in assay [9] was inactive. In addition, the max activation in assay [18] was 6.77%.

With `CCCCN(CCCCO)N=O`, the Potency result in assay [1], in assay [2], in assay [3], in [4], in assay [5] and in [10] was “inactive” throughout. In addition, the Potency entry in assay [11], in assay [12], in [13], in [14], in assay [15] and in [16] was “inactive” in each case. For the same compound, the call in assay [6], in assay [7], in assay [8] and in [9] was inactive.
